Assay outcomes (PubChem)
CHRM1 antagonist: blocks human M1 muscarinic receptor. inhibition, % at 3 µM. CHO-K1 hM1, Fluo-8 calcium fluorescence, ACh EC80 antagonist. P11229. 360,000 compounds, 1.3% hits;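 active means percent inhibition above its own plate's cutoff, namely the mean of that plate's compound wells plus 3 SD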;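 further: peak over basal fluorescence ratio during 140 s after agonist addition; 0% = ACh EC80 plus DMSO and 100% = DMSO alone without agonist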
Target sequence (P11229 whole entry, looked up): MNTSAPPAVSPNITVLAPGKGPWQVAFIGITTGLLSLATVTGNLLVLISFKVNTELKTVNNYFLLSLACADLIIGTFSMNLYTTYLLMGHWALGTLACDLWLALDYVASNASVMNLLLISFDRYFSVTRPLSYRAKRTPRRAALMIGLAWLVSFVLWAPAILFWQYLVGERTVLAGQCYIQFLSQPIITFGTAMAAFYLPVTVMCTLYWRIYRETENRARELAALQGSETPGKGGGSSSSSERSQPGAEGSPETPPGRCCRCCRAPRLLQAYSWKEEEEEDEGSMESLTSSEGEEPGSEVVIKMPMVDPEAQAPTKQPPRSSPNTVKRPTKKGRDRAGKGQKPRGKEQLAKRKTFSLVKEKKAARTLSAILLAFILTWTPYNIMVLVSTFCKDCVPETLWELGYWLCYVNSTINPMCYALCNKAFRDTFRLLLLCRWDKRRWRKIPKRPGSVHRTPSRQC
CHO-K1 Ca ag: counter-screen for M1 agonists: effect in parental CHO-K1 cells. AID 602248. Fluo-8 calcium fluorescence; scaled to maximal ATP response, vehicle zero. 360,000 compounds, 0.48% hits. activation, % at 3 µM; in the data active means activation above about 15%;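 further: untransfected CHO-K1 host cells lacking M1 receptor as counterscreen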
CHRM1 agonist: human M1 muscarinic receptor agonism; CHO-K1 hM1, Fluo-8 calcium fluorescence, agonist mode; 0% DMSO, 100% acetylcholine EC100; activation, % at 3 µM; 360,000 compounds, 0.33% hits; AID 588814;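 active means activation above the run's mean compound activation plus 3 SD, cut at about 16% in these data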;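 further: peak over basal fluorescence ratio within a 140 s kinetic read after compound addition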
CHO-K1 Ca antag: M1 antagonist counterscreen hit in parental CHO-K1 cells | inhibition, % at 3 µM | 360,000 compounds, 0.6% hits | ATP-induced calcium, Fluo-8 fluorescence;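 active means inhibition above a per-plate cutoff, the plate's mean sample inhibition plus 3 SD, cut at about 24% in these data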;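 further: 0% = DMSO plus EC80 ATP and 100% = DMSO alone without ATP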
CHRM1 PAM: human CHRM1 positive allosteric modulation. 360,000 compounds, 0.088% hits. activation, % at 3 µM. CHO-K1 hM1, Fluo-8 calcium fluorescence, ACh EC20; 0% = ACh EC20, 100% = maximal ACh. P11229; in the data active means activation above about 19%, passing the limit was not always enough
CHO-K1 Ca PAM: nonselective activator or artifact in parental CHO-K1 calcium assay; activation, % at 3 µM; AID 602247; ATP EC20, Fluo-8 calcium fluorescence; 0% at ATP EC20, 100% at ATP max; 360,000 compounds, 0.02% hits;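 active means activation above the run cutoff, the mean activation of all test compounds plus 3 SD, cut at about 40% in these data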;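 further: peak over basal fluorescence ratio in a 140 s read after ATP addition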
* hit, by the source's call; . = no result given. The list is not random: actives were taken first. Their share in the collection is about 2.3%.

SMILES	CHRM1 antagonist	CHO-K1 Ca ag	CHRM1 agonist	CHO-K1 Ca antag	CHRM1 PAM	CHO-K1 Ca PAM
COC(=O)C1=C(c2ccc(F)cc2F)C[C@@H]2CC[C@H]1N2C(=O)NC(C)C	-4	0	-9	3	-1	9
CN1OCC2Cn3c(nc4ccccc43)C21 (stereo not given)	-13	0	5	-8	27*	-2
COC(=O)C1=C(c2ccc(Cl)c(C(F)(F)F)c2)C[C@@H]2CC[C@H]1N2C(=O)NCCO	0	0	-8	-13	-1	17
CS(=O)(=O)c1ccc(C2=C(CNC(=O)c3ccc([N+](=O)[O-])cc3)[C@H]3CC[C@@H](C2)N3CCOc2ccccc2)cc1	23	0	-11	-1	-19	-10
C[N+]1(C)C2CCC1CC(OC(=O)c1c[nH]c3ccccc13)C2 (stereo not given)	-26	0	-8	-12	-7	26
CC1(C)OC(c2ccccc2)=C/C(=C/C=C2C(=O)NC(=O)NC2=O)O1	10	10	17*	4	-4	-3
CCCC(=O)OCC[N+](C)(C)C	-12	0	43*	-1	-19	13
COC(=O)C1=C(c2ccc(F)cc2OCc2ccccc2)C[C@@H]2CC[C@H]1N2C(=O)NCc1ccccc1C(F)(F)F	32*	0	-9	-7	-24	-9
CCc1nc(N2CCNCC2)c(C#N)c2c1CSC(C)(C)C2	47*	0	-6	7	-18	-7
COC(=O)C1=C(c2ccc(F)cc2OCc2ccccc2)C[C@@H]2CC[C@H]1N2C(=O)N1CCCCC1	-1	-1	-11	-7	-6	9
CN1/C(=C\C=C2C(=O)NC(=O)NC2=O)C(C)(C)c2ccccc21	15	25*	29*	8	-9	-2
COc1cccc(C(c2nnnn2C2CCCCC2)N2CCC3(CC2)C(=O)NCN3c2ccccc2)c1OC (stereo not given)	-24	3	2	-32	6	33
OCc1cnc[nH]1	-26	0	0	36*	-1	-7
CC12C=CC(=O)C=C1CCC1C2C(O)CC2(C)C1CCC2(C)O (stereo not given)	-2	1	-6	-11	1	15
CCN(CC)c1ccc(CN2CC=C(c3ccc(F)cc3)CC2)cc1	37*	1	-5	0	-22	0
COC(=O)[C@@H](c1ccccc1)C1CCCCN1 (stereo not given in full)	12	0	-14	-1	-5	-3
CCOC(=O)[C@]12Cc3ccc(C)cc3[C@H]1N(C1CCCCC1)C(=O)c1cc(OC)ccc12	.	2	.	1	.	14
c1ccc(C(OCCN2CCN(c3ncccn3)CC2)c2ccccc2)cc1	48*	4	-6	2	-27	5
CCOC(C(=O)OCC(O)CN(CC)CC)(c1ccccc1)c1ccccc1 (stereo not given)	-2	1	-6	-11	2	17
CC(CC(C#N)(c1ccccc1)c1ccccc1)N1CCOCC1 (stereo not given)	99*	-1	-9	-10	-30	11
C[N+]1(C)C2CC[C@H]1CC(OC(=O)C(CO)c1ccccc1)C2 (stereo not given in full)	100*	0	-7	11	-27	-1
COC(=O)C1=C(c2ccc(OC(F)(F)F)cc2)C[C@@H]2CC[C@H]1N2C(=O)N1CCCCC1	-2	1	1	-17	2	13
CCOC(C(=O)OCCC[N+](C)(CC)CC)(c1ccccc1)c1ccccc1	98*	1	-15	-10	-35	7
Clc1ccc2c(c1)C(OC1CN3CCC1CC3)c1ccccc1CS2 (stereo not given)	100*	11	-7	-8	-23	25
c1ccc2c(c1)Sc1ccccc1N2CC1CN2CCC1CC2 (stereo not given)	99*	0	-9	5	-26	1
SMILES	CHRM1 antagonist	CHO-K1 Ca ag	CHRM1 agonist	CHO-K1 Ca antag	CHRM1 PAM	CHO-K1 Ca PAM
CC[N+]12CCC(CC1)C(=C(c1ccccc1)c1ccccc1)C2	98*	0	-8	12	-25	-8
COc1cc(C(=O)OC2C[C@H]3CC[C@@H](C2)N3)ccc1O (stereo not given in full)	95*	0	-10	-14	-27	14
Clc1ccc(C(OCCN2CCCCC2)c2ccccc2)cc1 (stereo not given)	96*	1	-6	0	-27	-8
COc1ccc(CN2CC=C(c3ccc(F)cc3)CC2)cc1Br	46*	1	-7	-14	-26	23
CC(=O)N1CCN(Cc2ccc(Cl)nc2)CC1	-2	1	-3	-6	28*	9
CCOC(=O)C1(CCc2ccccc2)CCN(Cc2cccc3cnccc23)CC1	48*	0	-14	6	-34	9
Cc1ccccc1OP(=O)(Oc1ccccc1C)N1CCOCC1	-4	1	-5	3	1	11
CCOc1cc2c(cc1OCC)-n1cccc1C(c1ccc(OC)cc1)NC2 (stereo not given)	-7	18*	-5	3	4	14
CN1CCN(CCC(=O)OC2CC3CCC(C2)N3C)CC1 (stereo not given)	-10	0	-4	7	-3	-2
COC(=O)C1=C(c2ccc(Cl)c(C(F)(F)F)c2)C[C@@H]2CC[C@H]1N2C	32*	0	-8	-3	-30	8
CCN(CC)CCCOC(=O)C(OC)(c1ccccc1)c1ccccc1	99*	0	-12	-6	-36	3
COC12c3ccccc3-c3ccccc3C1C(C(=O)O)C2C(=O)O (stereo not given)	-17	0	-5	2	13	15
CN1C2CCC1C(COC(=O)c1ccccc1)C(O)C2 (stereo not given)	4	1	-4	-8	2	-2
C[N+]1(C)C2CCC1CC(OC(=O)c1ccco1)C2 (stereo not given)	3	1	-7	-17	-4	26
Cc1cccc(-n2c(O)c(C=NCCN3CCNCC3)c(=O)[nH]c2=S)c1	25	0	53*	-1	-23	18
CCOC(=O)[C@]12Cc3cc(Cl)ccc3[C@H]1N(C1CCCCC1)C(=O)c1cc(OC)ccc12	.	4	.	33*	.	2
CCCCCN1C(=O)c2cc(OC)ccc2[C@@]2(C(=O)OCC)Cc3cc(OC)ccc3[C@@H]12	.	2	.	-5	.	13
